Only some compounds are listed: those with a hit (about 4.6% of all), similar ones and a draw of the others.
IL1B cytotox – toxic to HUVEC cells under IL-1B stimulation; HUVEC cell count loss, Hoechst imaging, IL-1B stimulated; cell count reduction, % at 2 µM; 94,000 tested, 0.41% active;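 active = cell count reduction more than 3 SD above the screen-wide mean, cut at about 70% in these data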;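 also: normalized per plate to untreated control cells as the no-loss baseline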
NFkB transloc pot – enhances IL-1B driven NFkB nuclear translocation; activation, % at 2 µM; AID 819; 94,000 tested, 0.3% active; HUVEC IL-1B NFkB p65 nuclear translocation imaging;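 active = activation above 40%, about the mean plus 3 SD, also judged a hit on visual image review; inconclusive = activation above 40% but not a hit on visual review; inactive = activation not above 40% and no visual hit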;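 also: percent activation is computed from the nuclear over cytoplasmic p65 intensity ratio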
Cav3 T inh – blocks human Cav3.2 T-type calcium channel; Cav3.2-expressing cells, Fluo-4 calcium fluorescence FDSS; stronger effect = lower value; B-score at 10 µM; 100,000 tested, 4% active; AID 449739;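 active = single-dose well whose peak fluorescence ratio is a statistical outlier from its plate by either plate-standardised score or position-corrected B-score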
IL1B NFkB inh – blocks IL-1B driven NFkB nuclear translocation in HUVEC cells; inhibition, % at 2 µM; HUVEC IL-1B NFkB p65 nuclear translocation imaging; 94,000 tested, 0.43% active;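 active = inhibition above about 30% together with a positive call from visual inspection of the well image, limit read from the data; inconclusive = inhibition above a set limit but visual check negative; inactive = inhibition not above a set limit, visual check negative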;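 also: nuclear over cytoplasmic p65 intensity ratio measured by imaging; 0% = IL-1B stimulated DMSO wells and 100% = unstimulated DMSO wells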
sEH inh – soluble epoxide hydrolase (human) inhibition | AID 707 | 91,000 tested, 0.34% active | P34913 | recombinant human sEH enzymatic activity assay | inhibition, % at 2 µM; in the data active = inhibition above about 80%
Target sequence (P34913 whole entry, looked up): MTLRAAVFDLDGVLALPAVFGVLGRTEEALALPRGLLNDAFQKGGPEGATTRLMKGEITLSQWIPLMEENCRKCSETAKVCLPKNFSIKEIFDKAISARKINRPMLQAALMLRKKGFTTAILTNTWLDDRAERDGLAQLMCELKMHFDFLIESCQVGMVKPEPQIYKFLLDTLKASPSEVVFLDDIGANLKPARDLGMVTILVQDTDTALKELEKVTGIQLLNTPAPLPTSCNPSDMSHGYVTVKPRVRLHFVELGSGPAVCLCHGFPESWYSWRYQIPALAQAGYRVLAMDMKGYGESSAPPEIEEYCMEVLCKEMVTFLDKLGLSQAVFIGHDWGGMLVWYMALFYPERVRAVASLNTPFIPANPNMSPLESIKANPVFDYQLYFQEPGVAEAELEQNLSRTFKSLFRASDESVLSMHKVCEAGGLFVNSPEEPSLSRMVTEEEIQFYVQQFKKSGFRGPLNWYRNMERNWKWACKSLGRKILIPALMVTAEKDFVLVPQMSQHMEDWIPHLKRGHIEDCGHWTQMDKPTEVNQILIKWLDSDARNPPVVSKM
sEH act – activators of human soluble epoxide hydrolase; P34913; purified human sEH enzymatic activity, activator screen; activation, % at 2 µM; 91,000 tested, 0.04% active; in the data active = activation above about 37%
An asterisk follows results filed as active; ? = inconclusive; / = not tested or not shown.

SMILES	IL1B cytotox	NFkB transloc pot	Cav3 T inh	IL1B NFkB inh	sEH inh	sEH act
CN(C(=S)NC(=O)CCCOc1ccc(Cl)cc1Cl)c1ccccc1	17	14	-3.7*	-14	8	-5
CC1(C)CC(=O)c2cc(C(=O)NCc3ccco3)c(=O)n(-c3ccccc3)c2C1	8	-15	4.1*	15	1	3
COCCC(=O)NC12CC3CC(CC(C3)C1)C2	-14	6	1.5	-6	22	-19
COc1ccc(Cn2nnnc2C(c2cccs2)N2CCCCCC2)cc1 (centres undefined)	-3	7	-4.1*	-7	8	-5
CN1C(=O)CC(C(=O)O)SC1=Nc1cc(Cl)c(O)c(Cl)c1 (centres undefined)	2	11	-0.36	-11	-12	7
Cn1c2ccccc2c(=O)c2c(=O)n(C3CCCCC3)c(-c3cccs3)nc21	-8	-15	-4.3*	15	2	0
CCCCn1c(Nc2ccccc2)nc2ccccc21	-10	-9	0.85	9	10	-12
Cc1nn(Cc2c(F)c(F)c(F)c(F)c2F)c(C)c1NC(=O)c1ccc(COc2ccc(F)cc2)o1	-2	-4	-4.9*	4	11	-11
CCCOC(=O)C1C2C=CC(C3CC23)C1C(=O)OCC(=O)c1ccccc1 (centres undefined)	2	7	-5.5*	-7	16	-14
O=C(Nc1ccon1)c1cc(-c2ccccc2)nc2ccccc12	94*	-72	/	72*	9	-9
O=C(NCC1CCCO1)c1ccccc1 (centres undefined)	-131	11	-0.42	-11	10	-12
Cc1nc2ncnn2c(C)c1CCC(=O)N1CCN(Cc2ccccc2)CC1	14	4	0.67	-4	2	0
COc1cc(-c2nnn(CC#N)n2)ccc1OCc1ccccc1	-7	9	-0.63	-9	/	/
CCOC(=O)C1(P(=O)(c2ccc(Cl)cc2)c2ccc(Cl)cc2)CCC1	32	30	-6.3*	-30	-8	10
COc1ccc(OC)c(C(=O)c2ccccc2)c1	13	-3	-0.37	4	1	2
Nc1ncc(Br)cc1S(=O)(=O)NCCC(=O)Nc1cccc(Cl)c1	1	8	-1.4	-8	14	-16
COc1ccc(C(=O)c2ccc(OC)c(N)c2)cc1N	-13	70*	-1	-70	0	2
CCCCNC(=O)CCn1nc(-c2ccccc2)ccc1=O	-4	53*	/	-53	/	/
O=C(CC12CC3CC(CC(C3)C1)C2)NCO	-9	-7	0.063	7	4	-3
CCCn1c(CN2CCN(C(=O)c3ccco3)CC2)nc2c1c(=O)n(C)c(=O)n2C	19	-4	0.2	4	-12	12
Cc1cccc(C)c1OCC(=O)Nc1oc(-c2ccccc2)c(-c2ccccc2)c1C#N	-12	-49	-3.2	49*	3	0
CCCN1C(=O)/C(=C/c2ccc(N3CCCC3)c(C)c2)NC1=S	26	-3	-7.1*	3	4	-5
CCc1c(C)c2c(C)nn(-c3ccccc3)c2[nH]c1=O	1	11	-1.2	-11	-9	7
COc1cccc(-c2cc3c(-n4cccc4)ncnc3o2)c1	-10	-4	0.42	4	-5	4
COc1ccc(-c2nnc(NC(=O)c3cc(Cl)ccc3Cl)o2)cc1	-9	3	-5.2*	-3	5	-2
SMILES	IL1B cytotox	NFkB transloc pot	Cav3 T inh	IL1B NFkB inh	sEH inh	sEH act
CCOc1ccc(NC(=O)CN2CCN(CC(=O)Nc3cccc(F)c3)CC2)cc1	/	/	0.72	/	/	/
COc1ccc(Cl)cc1N(CC(=O)Nc1cccc(SC)c1)S(C)(=O)=O	-29	1	-2.8	-1	4	-3
CCOC(=O)c1sc2nc(SC)nc(-c3ccc(Cl)cc3)c2c1N	-11	1	-0.39	0	12	-13
CCCCNS(=O)(=O)c1ccc(NC(=O)c2c(-c3ccccc3Cl)noc2C)cc1	-2	7	-5.7*	-7	2	-4
Cc1cc(/C=C(/C#N)c2nc3ccccc3[nH]2)c(C)n1-c1cccc([N+](=O)[O-])c1	10	19	-11*	-19	2	-3
CN1CCN(C(=O)/C(=C\c2ccccc2)c2ccccc2)CC1	11	-2	1.6	2	15	-14
Cc1ccccc1NC(=O)Nc1cc(S(N)(=O)=O)ccc1C	15	-5	0.93	5	-20	21
N#Cc1ccc(OCc2nnc(SCC(=O)N3CCCc4ccccc43)n2-c2ccccc2)cc1	17	-12	-7.4*	12	0	4
N#Cc1nc(COc2ccccc2F)oc1N1CCCCCC1	-13	9	-5.9*	-9	-6	8
Nc1cc(-c2ccc(Cl)cc2)nn1S(=O)(=O)c1ccccc1	5	28	-1.2	-28	1	-4
COc1ccc(Cc2nnc(NC(=O)c3ccc(Cl)c([N+](=O)[O-])c3)s2)cc1	-27	11	-1.3	-11	15	-15
CC(C)(C)NC(=O)COC(=O)c1snc(C(=O)NC2CCCCC2)c1N	-10	12	-2.3	-12	13	-14
CC(CO)Nc1nc(SCc2ccccc2)nc2sc3c(c12)CCC3 (centres undefined)	-17	2	-1.6	-2	-3	5
Oc1ccccc1CNn1cnnc1	-16	-16	0.68	16	2	-4
CCN(CC)S(=O)(=O)c1cccc(-c2nnc(SCCCC(=O)c3ccc(F)cc3)o2)c1	-2	24	-4.7*	-24	36	-35
CCCCCC(=O)N/N=C/c1ccc([N+](=O)[O-])o1	93*	25	-0.033	-25	-9	6
Cc1ccc(C(=O)Nc2ccc3c(c2)OCO3)cc1S(=O)(=O)N1CCCC1	-19	10	-0.44	-10	54	-54
O=C(C1CC(c2cccc(Br)c2)=NO1)N1CCc2ccccc2C1 (centres undefined)	-16	4	-4.4*	-4	7	-5
Cn1cccc1Cc1nnc(SCC(=O)Nc2ccc(F)cc2)n1-c1ccc(F)cc1	-23	10	-4.2*	-10	4	-5
C=C(C)CSc1nncn1/N=C/c1ccc(OC)cc1	/	/	-6*	/	-2	3
COC(=O)c1sccc1NC(=O)Nc1ccc(Cl)c(Cl)c1	-15	0	0.56	0	2	1
CC(C)Nc1nc(NC(C)C)nc(N(C)n2cnnc2)n1	-11	9	0.015	-8	-4	6
Cc1ccccc1NC(=O)c1ccc(-c2ccc(Cl)cc2Cl)o1	4	-2	-7.5*	2	-5	5
CCN(C1CCCCC1)S(=O)(=O)c1ccc(S(=O)(=O)N(CC(=O)Nc2ccccc2)C2CC2)cc1	-7	-2	-1.2	2	-2	0

Screening results: PubChem, several laboratories
